Inconclusive results are not listed. The source made the active and inactive calls. Unless noted, calls come from the whole dose curve; as a rule, active = well fitted curve in the direction sought with a large enough effect; inconclusive = small, poorly fitted or top-dose-only effect, or another doubt; inactive = no such curve, though single readings can be large; an effect the other way counts as inactive or inconclusive.
Assays:
[1] = Quantitative High-Throughput drug screen in 47 multiple myeloma cell lines against the NCATS MIPE library collection: RPMI8226_ATCC cell viability assay (AID 1919871); settings: RPMI8226 myeloma viability, CellTiter-Glo ATP luminescence, 48 h; series mostly up to 45.8 µM; note: nearly all actives have a fitted effect of over 30% in size; note: potency is the fitted concentration of half-maximal effect
Summary of the method: (§1)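 Plated at 500 cells per well, myeloma lines received MIPE 4.0 compounds by pin tool. Following 48 h culture at 37 °C, CellTiter-Glo luminescence gave viability relative to DMSO and media-only controls.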

[2] = Quantitative High-Throughput drug screen in 47 multiple myeloma cell lines against the NCATS MIPE library collection: KMS11_JCRBsus cell viability assay (AID 1919873); settings: KMS11 myeloma viability, CellTiter-Glo ATP luminescence, 48 h; series mostly up to 45.8 µM; note: nearly all actives have a fitted effect of over 50% in size; note: potency is the fitted concentration of half-maximal effect
Summary of the method: as §1

[3] = Quantitative High-Throughput drug screen in 47 multiple myeloma cell lines against the NCATS MIPE library collection: KMS28BM_JCRB cell viability assay (AID 1919874); settings: CellTiter-Glo ATP, 48 h; series mostly up to 45.8 µM; note: nearly all actives have a fitted effect of over 35% in size; note: potency is the fitted concentration of half-maximal effect
Summary of the method: as §1

[4] = Quantitative High-Throughput drug screen in 47 multiple myeloma cell lines against the NCATS MIPE library collection: OPM2_DSMZ cell viability assay (AID 1919872); settings: OPM2 myeloma viability, CellTiter-Glo ATP luminescence, 48 h; series mostly up to 45.8 µM; note: nearly all actives have a fitted effect of over 30% in size
Summary of the method: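 CellTiter-Glo ATP luminescence gave viability after 48 h compound treatment at 37C of 500 multiple myeloma cells per well. Normalisation used DMSO-only wells as 100% and media-only wells as 0% viability; primary qHTS of approved and investigational drugs.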

[5] = qHTS drug screen for cell cycle checkpoint inhibitors in PARPi-resistant BRCA-mutant ovarian cancer cell lines. (AID 1963452; calls by dose curve); settings: PEO1/OlaR viability, CellTiter-Glo luminescence, 96 h, stronger effect = lower value
Summary of the method: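 PEO1, PEO4 and PEO1/OlaR ovarian cancer cells, 600 per well, exposed 96 h at 37C to a dilution series. Viability read by CellTiter-Glo luminescence, normalized to DMSO and empty wells; activity summarized as Z-AUC.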

[6] = qHTS for identification of novel therapeutic agents for treatment of microphthalmiaassociated transcription factor (MiT) renal cell carcinoma (RCC) (AID 1963991); settings: CellTiter-Glo, 48 h, stronger effect = lower value
Summary of the method: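 Three TFE3-fusion RCC lines (UOK109, UOK124, UOK145), 500 cells/well in complete medium, were treated with MIPE 4.0 compounds for 48 hours at 37 C. Viability was by CellTiter-Glo luminescence, normalized to DMSO (100%) and empty wells (0%); curves fitted over 11 concentrations.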

[7] = qHTS profiling for inhibitors of Plasmodium falciparum proliferation (AID 504749);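 note: 0% = DMSO vehicle and full inhibition = artemisinin control; nearly all actives have a fitted effect of over 60% in size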; settings: P. falciparum in erythrocytes, SYBR Green DNA, 72 h, at 28.7 µM (top of the series)
Summary of the method: (§2)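 Three-day growth assay of blood-stage parasites in erythrocytes (0.3% parasitemia, 2.5% hematocrit) at 37 C, 5% CO2, quantified by SYBR Green DNA staining after overnight detergent lysis.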

[8] = tested on: 3D7; test: as above; settings: P. falciparum in erythrocytes, SYBR Green DNA, 72 h; series mostly up to 28.7 µM
Summary of the method: as §2

[9] = tested on: 7G8; test: as above; settings: P. falciparum in erythrocytes, SYBR Green DNA, 72 h; series mostly up to 28.7 µM
Summary of the method: as §2

[10] = tested on: AA1029; test: as above; settings: P. falciparum in erythrocytes, SYBR Green DNA, 72 h; series mostly up to 28.7 µM
Summary of the method: as §2

[11] = measured here: PEO1 parental Z-AUC
[12] = TFE3-RCC UOK109 viability, measured here: UOK109 Z-AUC
[13] = TFE3-RCC viability, measured here: UOK124 Z-AUC
[14] = TFE3-RCC viability, measured here: UOK145 Z-AUC

Cc1ccc([C@@H]2O[C@H](CO)[C@@H](O)[C@H](O)[C@@H]2O)cc1Cc1ccc(-c2ccc(F)cc2)s1
Potency [1]: inactive | Potency [2]: 23.5 µM (active)

COC(=O)N[C@H](C(=O)N1CCC[C@@H]1c1ncc(-c2ccc(-c3ccc(-c4cnc([C@@H]5CCCN5C(=O)[C@@H](NC(=O)OC)C(C)C)[nH]4)cc3)cc2)[nH]1)C(C)C
Potency [1]: 20.9 µM (active) | Potency [2]: 26.4 µM (active) | Potency [3]: 20.9 µM (active)

O=C(NOCC(O)CO)c1cc(Br)c(F)c(F)c1Nc1ccc(I)cc1F (configuration not stated)
Potency [1]: inactive | Potency [4]: inactive | Z-AUC [5]: 0.348 (inactive) | Z-AUC [5, 11]: 0.513 | Z-AUC ([5]; measured here: PEO4 Z-AUC): 0.38

COc1ccc(-c2cc(=O)c3c(O)cc(O)cc3o2)cc1O
Potency [1]: inactive | Potency [2]: 26.4 µM (active) | Potency [3]: inactive | Z-AUC [5]: 0.388 (inactive) | Z-AUC [5, 11]: 0.498 | Z-AUC ([5]; measured here: PEO4 Z-AUC): 0.413

COc1ccc(-n2c(C)c([N+](=O)[O-])c3ccc(O)cc32)cc1
Potency [1]: inactive | Potency [4]: inactive | Z-AUC [5]: -0.721 (inactive) | Z-AUC [5, 11]: -0.631 | Z-AUC ([5]; measured here: PEO4 Z-AUC): -0.862 | z-score [6, 12]: 0.538 | z-score [6, 13]: 0.575 | z-score [6, 14]: 0.643

O=C(O)c1c(Cl)c(Cl)c(Cl)c(Cl)c1-c1c2cc(I)c(=O)c(I)c-2oc2c(I)c(O)c(I)cc12
Potency [1]: 9.35 µM (active) | Potency [2]: 6.62 µM (active) | Z-AUC [5]: 0.15 (inactive) | Z-AUC [5, 11]: 0.353 | Z-AUC ([5]; measured here: PEO4 Z-AUC): 0.104 | activity, negative = inhibition ([7]; parasite line A): 1.68% (inactive) | activity, negative = inhibition ([7]; parasite line B): 2.35% (inactive) | outcome [8]: inactive | Potency [9]: inactive | outcome [10]: inactive

CC(C)OC(=O)C(C)(C)Oc1ccc(C(=O)c2ccc(Cl)cc2)cc1
Potency [1]: 18.7 µM (active) | Potency [3]: inactive | Z-AUC [5]: -0.547 (inactive) | Z-AUC [5, 11]: -0.458 | Z-AUC ([5]; measured here: PEO4 Z-AUC): 0.0191

NC[C@@H]1O[C@@H](O[C@H]2[C@@H](O)[C@H](O[C@@H]3[C@@H](O)[C@@H](N)C[C@H](N)[C@H]3O[C@H]3O[C@H](CN)[C@@H](O)[C@@H](O)[C@H]3N)O[C@H]2CO)[C@H](N)[C@@H](O)[C@@H]1O
Potency [1]: inactive | Potency [2]: inactive | Potency [3]: inactive | z-score [6, 12]: 1.35 | z-score [6, 13]: 0.643 | z-score [6, 14]: 1.63

Nc1ncnc2c1ncn2[C@@H]1O[C@@H](CO)[C@H](O)[C@H]1O
Potency [1]: inactive | Potency [2]: inactive | z-score [6, 12]: 0.834 | z-score [6, 13]: 0.529 | z-score [6, 14]: 0.73

CN(C)c1cc(NC(=O)CNC(C)(C)C)c(O)c2c1C[C@@H]1C[C@H]3[C@H](N(C)C)C(=O)C(C(N)=O)=C(O)[C@@]3(O)C(=O)C1=C2O
Potency [1]: inactive | Potency [2]: inactive | Potency [3]: inactive | z-score [6, 12]: 1.85 | z-score [6, 13]: 0.166 | z-score [6, 14]: 0.881

COc1ccc2cccc(CCNC(C)=O)c2c1
Potency [1]: inactive | Potency [2]: inactive | Potency [3]: inactive | Z-AUC [5]: -0.374 (inactive) | Z-AUC [5, 11]: -0.478 | Z-AUC ([5]; measured here: PEO4 Z-AUC): -0.326 | z-score [6, 12]: 0.892 | z-score [6, 13]: 0.661 | z-score [6, 14]: 0.732

CNC(=O)c1ccc2cc(C3(O)CCn4cncc43)ccc2c1 (configuration not stated)
Potency [1]: inactive | Potency [2]: inactive | Potency [3]: inactive | Z-AUC [5]: -0.914 (inactive) | Z-AUC [5, 11]: -0.347 | Z-AUC ([5]; measured here: PEO4 Z-AUC): -0.305 | z-score [6, 12]: 0.41 | z-score [6, 13]: 0.546 | z-score [6, 14]: 0.539

CCCCCNC(=O)N1CCC(CN(Cc2ccc(Cl)cc2)Cc2ccc([N+](=O)[O-])s2)C1 (configuration not stated)
Potency [1]: 26.4 µM (active) | Potency [3]: 18.7 µM (active) | Z-AUC [5]: -0.865 (inactive) | Z-AUC [5, 11]: 0.128 | Z-AUC ([5]; measured here: PEO4 Z-AUC): -0.734

COc1ccc2c3c1OC1C[C@@H](O)C=C[C@@]31CCN(C)C2 (some centres not stated)
Potency [1]: inactive | Potency [2]: inactive | z-score [6, 12]: 0.657 | z-score [6, 13]: 0.378 | z-score [6, 14]: -0.117

CC(C)n1cnc2c(NCCCCCCNC(=O)OC(C)(C)C)nc(NCCO)nc21
Potency [1]: 14.8 µM (active) | Z-AUC [5]: 0.728 (inactive) | Z-AUC [5, 11]: 0.841 | Z-AUC ([5]; measured here: PEO4 Z-AUC): 1.56

CC(C)(C)OC(=O)N[C@H]1CCCCCC=C[C@@H]2C[C@@]2(C(=O)NS(=O)(=O)C2CC2)NC(=O)[C@@H]2C[C@@H](OC(=O)N3Cc4cccc(F)c4C3)CN2C1=O
Potency [1]: inactive | Potency [2]: inactive | Potency [3]: inactive | Z-AUC [5]: 0.565 (inactive) | Z-AUC [5, 11]: 0.658 | Z-AUC ([5]; measured here: PEO4 Z-AUC): 1.2 | z-score [6, 12]: 0.6 | z-score [6, 13]: 0.826 | z-score [6, 14]: 2.04
